The values below come from PubChem BioAssay AID624351 (Southern Research Specialized Biocontainment Screening …, 2012).

About 1,400 (58%) of roughly 2,400 compounds were called active.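 The calls were made as follows: active = inhibition of 30% or more at any tested dose; inconclusive = primary hits over the limit that were never retested; inactive = the rest.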 So high a share suggests a set chosen from earlier hits. The list shows a part of the results.

The assay can be described thus: ADP Hunter readout inhibition without MgcRacGAP – biochemical, coupled enzyme counter-screen, artefact control for MgcRacGAP inhibitor project, dose response (AID 624351).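 Also: signal is the ADP detection kit reading of free GDP without any GAP enzyme.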 Particulars: fluorescence, no MgcRacGAP; series mostly up to 80 µM.
Regarding `O=C(c1cc(C2CC2)nn1-c1ccccc1)N1CCN(c2ccc(O)cc2)CC1`, the IC50 was 42.2 µM (active). `CCOc1cc(/C=N/Nc2nc(=O)[nH]nc2C)ccc1O`: the IC50 is 43.9 µM (active). `COc1cc(/C=N/NC(=O)c2ccc(=O)[nH]n2)ccc1O`: the IC50 was 26.3 µM (active). With `C/C=C/C=C/C(=O)[C@@H]1[C@@H]([C@]2(C)OC(=O)C(C)=C2O)[C@H]2/C(=C(O)/C=C/C=C/C)C(=O)[C@]1(C)C(=O)C2(C)O` (stereo not given in full), the IC50 entry was “inactive”.

In the case of `CCOC(=O)c1sc(=S)[nH]c1C`, the IC50 was 46 µM (active). Turning to `CCOc1cc(/C=N\NC(=O)CC(=O)NCCc2ccccc2)ccc1O`, the half-maximal inhibitory concentration (IC50) was 46 µM (active).

As to `CC/C(=C\c1ccc(N(C)C)cc1)c1ccncc1`, the IC50 was 29.7 µM (active).

For `CSC1=NN(c2ccccc2)CN(c2ccccc2)N1C`, the IC50 is 72.1 µM (active). For `O=C1CSC(=Nc2ccc(O)cc2)N1c1ccc(O)cc1` the value was 56.7 µM (active); for `Oc1ccc(/C=N/Nc2ccc(C(F)(F)F)cn2)cc1`, 29.7 µM (active); for `O=S1(=O)N=C(Nc2ccc(O)cc2)c2ccccc21`, 29.2 µM (active). `COc1cc(/C=C/C(=O)OCC(=O)c2ccc[nH]2)ccc1O`: the IC50 is 25.9 µM (active). For `CCn1c2ccccc2c2cc(NC(=O)CNC)ccc21` the value was “inactive”.

In the case of `O=C(CNCC1CCCO1)Nc1ccc(N2CCCCCC2)cc1` (stereo not given), the IC50 entry was “inactive”. Consider `CN(C1CCCCC1)S(=O)(=O)c1cccc2nsnc12`, for which the IC50 result was “inactive”.

In the case of `O=c1c2c(nc3cc(-c4ccccc4)[nH]n13)CCS2`, the IC50 result is “inactive”.

`COc1cc(/C=N\Nc2cc(=O)n(C)c(=O)n2C)ccc1O`: the IC50 is 36 µM (active). Take `CCOc1cc(/C=C2\CN(C)C/C(=C\c3ccc(O)c(OCC)c3)C2=O)ccc1O`: the IC50 is 43.5 µM (active). For the compound `Oc1ccc(/C=N/NC(=S)Nc2cccnc2)c(O)c1`, the IC50 is 37.9 µM (active). As for `O=[N+]([O-])c1cccc(/C=N/n2c(-c3cccnc3)n[nH]c2=S)c1`, the IC50 is 24.9 µM (active). For `Cc1ccc(CCC(=O)Nc2ccc(N(C)C)cc2)o1`, the concentration for half-maximal inhibition (IC50) is 57.5 µM (active). Turning to `CCNc1nc(NCC)nc(N/N=C/c2ccc(O)c(O)c2)n1`, the IC50 was 50.4 µM (active). For `CCN1CCN(CC(=O)Nc2nc3ccc(OC)cc3s2)CC1` the value was “inactive”.

In the case of `CCN(CC)c1ccc(C(=C2C=CC(=[N+](CC)CC)C=C2)c2ccccc2)cc1`, the IC50 entry was “inactive”. Regarding `COc1cc(/C=N/NC(=O)CN(Cc2ccco2)S(=O)(=O)c2ccccc2)ccc1O`, the 50% inhibitory concentration (IC50) was 49.9 µM (active).

Consider `Cc1ccc(NCCCCO)cc1C`, for which the IC50 was 43.3 µM (active). Regarding `Cc1cc(/C=N/Nc2ccc([N+](=O)[O-])cn2)c(C)n1-c1ccc(C(=O)O)cc1`, the IC50 entry is “inactive”. For `COc1cc(/C=N/n2c(-c3cc(C)[nH]n3)n[nH]c2=S)cc(OC)c1OC` the value was 61 µM (active). For `Oc1ccc(N=Nc2ccccc2)cc1`, the IC50 is 78.2 µM (active). For `COc1ccc(CNCc2cccc(OC)c2OC)cc1Br` the value was “inactive”. The entry for `COc1cc(CNc2ccc3[nH]c(=O)[nH]c3c2)ccc1OCc1ccccc1` is “inactive”. The figure for `Oc1ccc(/C=N/Nc2nccnc2Cl)cc1` is 21.1 µM (active). Turning to `O=C(COC(=O)c1ccccc1)Nc1ncc([N+](=O)[O-])s1`, the IC50 entry was “inactive”. In the case of `O=C(c1cccc(Cl)c1)N1CCN(C2CCCCC2)CC1`, the IC50 entry was “inactive”. Consider `COc1cc(/C=N/NC(=O)c2nnn(-c3nonc3N)c2C(C)C)ccc1O`, for which the half-maximal inhibitory concentration (IC50) is 40.7 µM (active). For the compound `COc1cc(/C=N/NC(=O)c2nonc2C)ccc1O`, the 50% inhibitory concentration (IC50) is 25.6 µM (active).

In the case of `O=C(O)CCN1C(=O)/C(=C/c2ccc(-c3nc4ccccc4s3)o2)SC1=S`, the IC50 entry was “inactive”.

For the compound `COC(=O)C1=C(C)N(Cc2ccco2)C(=O)C1`, the IC50 result is “inactive”. The figure for `Oc1cccc(Nc2ccccc2)c1` is 59.1 µM (active); for `O=C(CNC1CC1)Nc1cc(C(F)(F)F)ccc1Cl` it is “inactive”; for `COc1ccc(OC)c(CN2CCSCC2)c1` it is “inactive”. The entry for `Cc1ccc(SCCN2CCN(Cc3ccccc3)CC2)cc1` is “inactive”; for `O=C(COc1cccc2cccnc12)N/N=C/c1ccc(O)cc1` it is 80 µM (active); for `COc1ccc(N=Nc2cc(OC)c(N)cc2OC)cc1` it is 39.2 µM (active).

In the case of `Oc1ccc(NC(=S)Nc2ccc(O)cc2)cc1`, the IC50 is 46.5 µM (active). In the case of `COc1ccc(/C=C2\C(=O)NC(=O)c3ccccc32)cc1OC`, the IC50 entry was “inactive”. Turning to `S=C(NCc1ccco1)NCc1ccco1`, the IC50 result was “inactive”. For `CCC(c1nnnn1Cc1ccccc1)N1CCN(c2ccc(OC)cc2)CC1` (stereo not given) the value was “inactive”; for `CCCC(=Nc1ccc(N)cc1)C1=C(O)C(C(=O)OC)C(C)(C)CC1=O` (stereo not given), 14.8 µM (active); for `COc1ccc(NC(=O)/C(Cl)=C(/Cl)S(=O)Cc2ccccc2)cn1` (stereo not given), “inactive”.

As for `Clc1cc(Cl)c(OCCCCn2cncn2)c(Cl)c1`, the IC50 result is “inactive”. The entry for `CC1CC(C)CN(CC(=O)NC(c2ccccc2)c2ccccc2)C1` (stereo not given) is “inactive”; for `Oc1ccc(-c2csc(Nc3ncccn3)n2)cc1` it is 21.3 µM (active); for `COc1ccc2cc(OCC(=O)NNC(=O)Nc3ccc(F)cc3)ccc2c1` it is 65.5 µM (active). Take `CCN(CC)c1ccc(Nc2nc(Cl)ncc2Br)cc1`: the IC50 is 49.4 µM (active).

Consider `COc1cc2c(cc1NC(=O)C(Cl)Cl)-c1ccc(NC(=O)C(Cl)Cl)cc1C2`, for which the IC50 is 71.4 µM (active).

With `CC(=O)NN1C(=O)/C(=C/c2ccc(Br)o2)SC1=S`, the IC50 entry was “inactive”.

As to `COc1ccc(NCc2cccnc2)cc1`, the IC50 was 54.6 µM (active).

For `Cc1ccc(C2CC(=O)N3CN(c4ccc(Br)cc4)CSC3=C2C#N)o1` (stereo not given), the IC50 entry is “inactive”. The entry for `O=C(C1CCN(Cc2cc(Cl)ccc2O)CC1)N1CCN(Cc2ccccc2)CC1` is “inactive”; for `O=c1[nH]c(/C=C\c2ccc(O)cc2)nc(O)c1[N+](=O)[O-]` it is 43.4 µM (active); for `Cc1cc(-c2ccccc2)nc(N/N=C/c2ccc(O)cc2)n1` it is 31.6 µM (active). For `OC(CON=C1c2ccccc2-c2ccccc21)CN1CCNCC1` (stereo not given) the value was “inactive”. The figure for `NC(=S)N/N=C/c1cccc(O)c1O` is 32.6 µM (active); for `COc1ccc(N2CCN(C(CNS(=O)(=O)c3ccc4c(c3)OCCO4)c3ccco3)CC2)cc1` (stereo not given) it is “inactive”; for `COc1cc(Sc2ccc(C)cc2)c(OC)cc1N` it is 22.5 µM (active). Consider `CCOC(=O)c1[nH]c2ccc(C)cc2c1N`, for which the IC50 is 27.2 µM (active).

As to `CN1CCN(CCCN2c3ccccc3Sc3ccc(Cl)cc32)CC1`, the IC50 was 83.1 µM (active). In the case of `C#CCOCCOCCOCCNc1nc(N2CCN(C(=O)[C@H](CCCCN)n3cc(CN)nn3)CC2)nc(N2CCN(C(=O)[C@H](CCC(=O)O)n3cc([C@@H](N)CCCCN)nn3)CC2)n1`, the IC50 result is “inactive”. The entry for `CCN1CCN(CCOc2ccccc2OCc2ccccc2)CC1` is “inactive”; for `O=C(O)c1ccc2c(c1)[C@@H]1C=CC[C@@H]1[C@H](c1ccccn1)N2` it is “inactive”. For `CSc1nc(=S)c2[nH]c(=S)[nH]c2[nH]1` the value was “inactive”; for `Cc1c(O)ccc2c3c(c(=O)oc12)CCCC3`, 23.7 µM (active). In the case of `Cc1ccc(CN2CCN(CC3CC4C=CC3C4)CC2)cc1` (stereo not given), the IC50 result is “inactive”.

In the case of `CN(C)c1ccc(NS(=O)(=O)c2ccc(Cl)cc2)cc1`, the 50% inhibitory concentration (IC50) is 33.7 µM (active).

On to `Cc1[nH]c2ccccc2c1/C=N\NC(=O)CNc1ccc2c(c1)OCO2`, for which the IC50 entry was “inactive”. For `Cc1[nH]n(-c2cccc(Cl)c2)c(=O)c1-c1ccc(Cl)cc1` the value was 77.2 µM (active). With `C=CCN1C(=O)CSC1=Nc1ccc(O)cc1`, the half-maximal inhibitory concentration (IC50) is 28.9 µM (active).

In the case of `Nc1cc(C(F)(F)F)ccc1N1CCOCC1`, the concentration for half-maximal inhibition (IC50) is 30.2 µM (active). For the compound `COc1ccc(-n2c(SCC(=O)C(C)(C)C)nc3c(sc(=S)n3-c3ccccc3)c2=O)c(OC)c1`, the IC50 result is “inactive”.

For `COc1ccc(-n2cnc(=S)[nH]c2=S)cc1`, the IC50 entry was “inactive”.

Take `CN(C)c1ccc(N=Cc2nc(-c3ccccc3)oc2OC(=O)c2ccccc2)cc1`: the IC50 entry was “inactive”. Take `COc1cc(/C=C2\SC(N3CCC(C)CC3)=NC2=O)ccc1O`: the IC50 is 19.1 µM (active).

For the compound `CSc1nc(O)c(/C=C2\C=Nc3ccccc32)[nH]1`, the IC50 was 33.2 µM (active). Turning to `Cc1cccc(N2C(=O)/C(=C\c3ccc(C(=O)O)cc3)c3ccccc3C2=O)c1`, the IC50 result is “inactive”.

For `CCOc1cc(CNc2ccc(N3CCOCC3)cc2)cc(Br)c1OCC`, the IC50 is 16.9 µM (active).

On to `Cc1c(N=C2NC(=O)/C(=C/c3ccc(O)cc3)S2)c(=O)n(-c2ccccc2)n1C`, for which the half-inhibitory concentration (IC50) was 72 µM (active). For `COc1ccc(OC(=O)c2cc(S(=O)(=O)N3CCCC3)ccc2Cl)cc1`, the IC50 entry is “inactive”. For `CC1(C)CC(=O)C=C(Nc2ccc(O)cc2)C1` the value was 25.9 µM (active); for `COc1ccc(NS(=O)(=O)c2cccc(C(=O)NN=Cc3ccc(O)c(OC)c3)c2)cc1`, “inactive”. For `COc1ccccc1-n1c(=O)c2c3c(sc2n2c(=S)[nH]nc12)CCC3` the value was 44.9 µM (active).

`O=C(CSc1cn[nH]n1)Nc1cccc(C(=O)O)c1`: the IC50 entry is “inactive”. For `Oc1ccc(-c2csc(-c3cccnc3)n2)c(O)c1` the value was 43.4 µM (active); for `CC1(C)CC(=O)C(C=Nc2ccc(N)cc2)=C(O)C1`, 82.4 µM (active); for `CN(C)c1cc(NC(=O)CN2CCCC2)c2ccccc2n1`, “inactive”. The entry for `COc1ccc(CN2CCN(Cc3ccco3)CC2)cc1OC` is “inactive”; for `Cc1[nH]c2ccccc2c1-c1csc(NC(=O)CSCCO)n1` it is “inactive”; for `COc1cc(/C=N/NC(=O)CCN2CCN(C(c3ccccc3)c3ccccc3)CC2)ccc1O` it is 53.4 µM (active). As for `O=C(N/N=C/c1sc2ccccc2c1O)c1cccc2ccccc12`, the half-inhibitory concentration (IC50) was 60.6 µM (active). The entry for `C=CCOc1ccccc1CN1CCCN(C)CC1` is “inactive”; for `C[n+]1c2cc(N)ccc2cc2ccc(N)cc21` it is “inactive”; for `CC(=O)Oc1ccc2c(=O)c(Oc3ccccc3)coc2c1OC(C)=O` it is “inactive”. The figure for `CCOc1cc(NC(=O)c2ccccc2C(=O)O)c(OCC)cc1NC(=O)c1ccccc1F` is 65.3 µM (active); for `OCCNCCSc1nc(C2CCCCC2)n(-c2ccccc2Cl)n1` it is “inactive”.

For the compound `O=S(=O)(O)c1cc(O)c(N=Nc2ccc(O)cc2O)c2ccccc12`, the concentration for half-maximal inhibition (IC50) was 30.7 µM (active).

Usually IC50 stands for the concentration that inhibits the measured activity by half.
